Measurements taken from PubChem BioAssay AID1376 (SRMLSC, 2008).
Out of some 220,000 compounds screened, about 530 (0.24%) were called active. Rule as the data show it: active = inhibition above about 13%; inconclusive = no clear call, values can overlap the other calls; inactive = below that. The list comes from a sample in which actives are over-represented; it also holds similar structures and randomly drawn compounds. Potency and affinity values are given separately.

The molecules below were run against Bifunctional protein GlmU (Mycobacterium tuberculosis (strain ATCC 25618 / H37Rv)) (UniProt P9WMN3) (assay: inhibition of mycobacterial GlmU enzyme – biochemical, glucosamine-1-phosphate acetyltransferase (AID 1376;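 also: 0% = complete reaction with vehicle and 100% = reaction without substrate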)). Details: M. tuberculosis GlmU acetyltransferase enzyme assay; active compounds read high;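 tested at 30 µM in the primary screen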.
Bifunctional protein GlmU (Mycobacterium tuberculosis (strain ATCC 25618 / H37Rv)), sequence (P9WMN3 whole entry, looked up): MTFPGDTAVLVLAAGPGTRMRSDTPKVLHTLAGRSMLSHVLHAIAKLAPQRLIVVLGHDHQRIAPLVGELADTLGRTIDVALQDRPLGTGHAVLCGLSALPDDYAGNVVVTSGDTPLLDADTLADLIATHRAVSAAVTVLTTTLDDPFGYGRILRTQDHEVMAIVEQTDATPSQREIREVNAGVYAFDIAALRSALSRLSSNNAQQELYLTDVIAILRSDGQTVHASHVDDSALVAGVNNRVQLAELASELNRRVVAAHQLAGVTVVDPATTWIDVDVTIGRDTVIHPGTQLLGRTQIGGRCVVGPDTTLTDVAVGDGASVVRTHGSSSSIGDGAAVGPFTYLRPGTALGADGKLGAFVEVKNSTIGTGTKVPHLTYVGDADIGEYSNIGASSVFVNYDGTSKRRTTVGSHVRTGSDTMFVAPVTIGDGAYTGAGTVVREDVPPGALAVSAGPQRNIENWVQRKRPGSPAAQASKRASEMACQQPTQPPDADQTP

Q: With `O=C(O)CCCN1C(=O)/C(=C\c2ccco2)SC1=S` as the molecule, how does the inhibition read?
A: 23.1% (inactive)

Q: Which inhibition does the source give for `O=C(Cn1cnc2c(nnn2Cc2ccc(F)cc2)c1=O)N1CCCc2ccccc21` here?
A: -5.31% (inactive)

Q: How did the inhibition turn out when `C=CCN(CC=C)C(=O)Nc1cc(Cl)ccc1OC` was run?
A: 6.87% (inactive)

Q: For `Cc1ccc(/C=N/Nc2ccc(C(=O)O)cc2)o1`, which inhibition is on record?
A: 0.55% (inactive)

Q: Which inhibition does the source give for `CC(C)(C)S(=O)(=O)c1ccsc1C(=O)O` here?
A: 0.11% (inactive)

Q: Which inhibition does the source give for `Cc1ccc(-n2ncc3c(=O)n(-c4ccc(C)c(C)c4)c(C)nc32)cc1` here?
A: 48.2% (active)

Q: `O=C(CSc1nnc(Cc2cccs2)n1-c1ccccc1)NCc1ccc2c(c1)OCO2` was tested. Which inhibition did it give?
A: 5.29% (inactive)

Q: With `Cc1cc(NC(=O)C2CCCCC2C(=O)O)no1` (configuration not stated) as the molecule, how does the inhibition read?
A: -2.61% (inactive)

Q: How did the inhibition turn out when `Cc1ccc(NC(=S)N2CCCCC2CO)cc1C` (configuration not stated) was run?
A: -3.71% (inactive)

Q: For `CCCCn1c(SCC(=O)NCc2ccccc2)nc2ccc(N3CCOCC3)cc2c1=O`, which inhibition is on record?
A: 14.2% (active)

Q: With `O=C1[C@H]2C(c3ccccc3)=NN(c3ccccc3)[C@H]2C(=O)N1c1ccccc1` as the molecule, how does the inhibition read?
A: 14.2% (active)

Q: How did the inhibition turn out when `Cc1cc2nc(-c3ccc(SCc4ccc(C(=O)O)cc4)nc3)[nH]c2cc1C` was run?
A: 13.2% (active)

Q: `CSc1ncccc1C(=O)OCC(=O)NC1CCS(=O)(=O)C1` (configuration not stated) was tested. Which inhibition did it give?
A: 3.34% (inactive)

Q: With `OCCC1CN(Cc2cccn2-c2nccs2)CCN1C1CCCCC1` (configuration not stated) as the molecule, how does the inhibition read?
A: -4.98% (inactive)

Q: `COc1ccc(/C=N/NC(=O)CCC(=O)Nc2ccccc2)cc1OC` was tested. Which inhibition did it give?
A: -0.28% (inactive)

Q: `COc1ccc(C(=O)Cc2ccc(OC)c(OC)c2)cc1` was tested. Which inhibition did it give?
A: 0.95% (inactive)

Q: For `CNC(=O)c1ncoc1-c1ccc(Cl)cc1`, which inhibition is on record?
A: -1.29% (inactive)

Q: For `Fc1ccc(OCc2nn3c(Cn4nnc5ccccc54)nnc3s2)cc1`, which inhibition is on record?
A: 3.23% (inactive)

Q: With `COc1ccc(C(CNC(=O)c2ccc(S(=O)(=O)N(C)C)cc2)N2CCCCC2)cc1` (configuration not stated) as the molecule, how does the inhibition read?
A: 0.14% (inactive)

Q: `O=C(c1ccc(C(F)(F)F)cc1)c1c[nH]c(C(=O)NCCCn2ccnc2)c1` was tested. Which inhibition did it give?
A: -1.27% (inactive)

Q: For `COc1ccc(OC)c(NC=C2C(=O)OC3(CCCCC3)OC2=O)c1`, which inhibition is on record?
A: 2.73% (inactive)

Q: With `CCOC(=O)C1=C(c2ccccc2)NC(SCC(=O)NC2CCCCC2)=C(C#N)C1c1ccco1` (configuration not stated) as the molecule, how does the inhibition read?
A: 2.37% (inactive)

Q: `Cc1ccc(NC(=O)CN2C(=O)S/C(=C/c3ccc(-c4cccc(C(=O)O)c4)o3)C2=O)cc1` was tested. Which inhibition did it give?
A: 13.1% (active)

Q: `O=C(NCc1cccs1)c1csc2c1CCCCC2` was tested. Which inhibition did it give?
A: 1.69% (inactive)

Q: `O=C(CSCc1ccccc1F)NCc1ccc(F)cc1` was tested. Which inhibition did it give?
A: -1.92% (inactive)

Q: Which inhibition does the source give for `Cc1nn(C)cc1/C=C1\SC(=S)NC1=O` here?
A: 4.22% (inactive)

Q: How did the inhibition turn out when `Cc1ccc(N2C(=O)c3ccccc3C2C(=O)c2cc(C)ccc2O)cc1` (configuration not stated) was run?
A: -7.05% (inactive)

Q: With `O=C(NN1C(=O)/C(=C/C=C/c2ccco2)SC1=S)c1ccncc1` as the molecule, how does the inhibition read?
A: 10.6% (inactive)

Q: `CN(C)c1ccc(/C=C/c2ccc3ccccc3[n+]2C)cc1` was tested. Which inhibition did it give?
A: -0.66% (inactive)

Q: For `CCCCN(CC(=O)NCc1ccc(F)cc1)C(=O)c1ccco1`, which inhibition is on record?
A: -1.73% (inactive)

Q: For `Cc1cccc(NC(=S)NCc2cccn2C)c1`, which inhibition is on record?
A: 4.86% (inactive)

Q: `Cc1cc(C)c(C#N)c(SCC(=O)c2ccc(Cl)cc2Cl)n1` was tested. Which inhibition did it give?
A: 14.2% (active)

Q: With `CCOC(=O)c1nc(NCc2ccccc2C)c2ccccc2n1` as the molecule, how does the inhibition read?
A: -3.26% (inactive)

Q: Which inhibition does the source give for `CC(/C=C/c1ccccc1)=N\NC(=O)c1ccncc1` here?
A: 2.68% (inactive)

Q: Which inhibition does the source give for `FC(F)(F)c1ccccc1NC(=S)N1CCN(Cc2ccc3c(c2)OCO3)CC1` here?
A: -0.82% (inactive)

Q: `O=C1CC2(CCCCC2)Oc2ccc(Cl)cc21` was tested. Which inhibition did it give?
A: -3.86% (inactive)

Q: Which inhibition does the source give for `Cc1nnc(SCC(=O)Nc2cc(-c3cc(C)c(C)cc3C)nn2-c2ccccc2)s1` here?
A: -5.02% (inactive)

Q: For `CCc1cccc(NC(=O)CCS(=O)(=O)c2cccc3nonc23)c1`, which inhibition is on record?
A: 0.23% (inactive)

Q: For `CC(=O)Nc1ccc(NC(=O)C(Cc2ccccc2)NC(=O)C2CCCCC2)cc1` (configuration not stated), which inhibition is on record?
A: 1.61% (inactive)

Q: For `CCOC(=O)CNC(=O)CSc1nc2sc(C)c(C)c2c(=O)n1C`, which inhibition is on record?
A: 15% (active)

Q: For `CN(C)CCCOc1cccc(Oc2ccccc2)c1`, which inhibition is on record?
A: -1.51% (inactive)

Q: `Cc1ccc(O)c(CCc2ccccc2)n1` was tested. Which inhibition did it give?
A: -3.57% (inactive)

Q: With `Cc1cccc(N2C(=O)NC(=O)/C(=C/c3ccc(-c4ccc(C(=O)O)c(Cl)c4)o3)C2=O)c1` as the molecule, how does the inhibition read?
A: -1.08% (inactive)

Q: Which inhibition does the source give for `O=C(O)c1ccccc1C(=O)Nc1cccc([N+](=O)[O-])c1` here?
A: 17.2% (active)

Q: `O=C(CSc1nc2ccccc2n1CCc1ccccc1)NC1CC1` was tested. Which inhibition did it give?
A: 0.08% (inactive)

Q: How did the inhibition turn out when `C/C=C(/C)C(=O)Nc1cccc(C2=NOC3(C2)C[C@@H](C(N)=O)N(C(=O)CC(c2ccccc2)c2ccccc2)C3)c1` (some centres not stated) was run?
A: 2.91% (inactive)

Q: With `C=CCOc1ccc(/C(O)=C2/C(=O)C(=O)N(CCCn3ccnc3)C2c2ccco2)cc1` (configuration not stated) as the molecule, how does the inhibition read?
A: 5.54% (inactive)

Q: How did the inhibition turn out when `CCCCOc1ccc(C(=O)N2CC(C)OC(C)C2)cc1` (configuration not stated) was run?
A: 6.38% (inactive)

Q: For `Brc1ccc(CSc2ccc3nnc(-c4ccccn4)n3n2)cc1`, which inhibition is on record?
A: -0.66% (inactive)

Q: How did the inhibition turn out when `Cc1cc([N+](=O)[O-])ccc1N=Nc1c(N)[nH]n(-c2ccccc2)c1=O` was run?
A: -3.05% (inactive)

Q: Which inhibition does the source give for `O=c1c2ccccc2n(Cc2ccccc2F)c(=O)n1Cc1ccccc1F` here?
A: 4.63% (inactive)

Q: Which inhibition does the source give for `COc1ccccc1N1CCN(C(=O)/C=C/c2c(Cl)nc3ccccn23)CC1` here?
A: 1.7% (inactive)

Q: `O=C(Cc1cc(=O)[nH][nH]1)N/N=C/C=C/c1ccccc1` was tested. Which inhibition did it give?
A: 3.75% (inactive)

Q: `CC(C)(C)C(=O)n1nc(-c2ccccc2)oc1=O` was tested. Which inhibition did it give?
A: -3.45% (inactive)

Q: How did the inhibition turn out when `O=C(O)C1Cc2ccccc2CN1C(=O)COc1ccc(Br)cc1` (configuration not stated) was run?
A: 12.6% (inactive)

Q: With `NC(=O)c1ccccc1NC(=O)Nc1cccc(Cl)c1` as the molecule, how does the inhibition read?
A: 14.1% (active)

Q: Which inhibition does the source give for `Cc1ccc(C(=O)N/C(=C\c2ccccc2)C(=O)NCc2cccnc2)cc1` here?
A: -0.7% (inactive)

Q: How did the inhibition turn out when `NS(=O)(=O)c1ccc(NC(=O)CSc2nc3ccccc3[nH]2)cc1` was run?
A: 13.4% (active)

Q: For `CC(C)Oc1ccc(C2CNC(=O)C2)cc1` (configuration not stated), which inhibition is on record?
A: 5.76% (inactive)

Q: With `S=c1[nH]nc(COc2cccc(Cl)c2)n1Cc1ccccc1` as the molecule, how does the inhibition read?
A: 2.34% (inactive)

Q: How did the inhibition turn out when `Cc1cccc(-n2nc3c(c2NC(=O)CCC2CCCCC2)CS(=O)C3)c1C` (configuration not stated) was run?
A: 19.3% (active)

Q: `CC12CC(NC(=O)N1c1ccc(C(=O)N3CCN(c4ccc(F)cc4)CC3)cc1)c1ccccc1O2` (configuration not stated) was tested. Which inhibition did it give?
A: -2.33% (inactive)

Q: With `CC1CCCCN1CCNC(=O)CN1C(=O)COc2ccccc21` (configuration not stated) as the molecule, how does the inhibition read?
A: -1.43% (inactive)

Q: How did the inhibition turn out when `CCCc1ccc(C(=O)NNC(=O)c2ccc(Br)cc2)cc1` was run?
A: 1.63% (inactive)

Q: How did the inhibition turn out when `CC(=O)c1ccc(NC(=O)c2ccc3nc(-c4ccco4)c(-c4ccco4)nc3c2)cc1` was run?
A: 14.4% (active)

Q: For `O=C(/C=C/c1ccccc1)Oc1cccc2cccnc12`, which inhibition is on record?
A: 0.34% (inactive)

Q: With `Cc1ccc2c(C(=O)CN3CCN(c4ccccc4)CC3)c(C)[nH]c2c1` as the molecule, how does the inhibition read?
A: 14.3% (active)

Q: With `CCn1c(Cl)c(C=O)s/c1=N\S(=O)(=O)c1ccccc1` as the molecule, how does the inhibition read?
A: 5.14% (inactive)

Q: For `Cc1ccc(C)n1-c1cccc(NC(=O)c2ccccc2)c1`, which inhibition is on record?
A: -0.99% (inactive)

Q: `CC12CCC(C(=O)NCCc3ccccc3)(OC1=O)C2(C)C` (configuration not stated) was tested. Which inhibition did it give?
A: 0.84% (inactive)

Q: For `CN(Cc1ccco1)C(=O)c1c[nH]c2ccc(S(=O)(=O)Nc3ccc4c(c3)OCCO4)cc2c1=O`, which inhibition is on record?
A: 3.32% (inactive)

Q: For `Nn1c(Cc2ccc(F)cc2)n[nH]c1=S`, which inhibition is on record?
A: -2.75% (inactive)

Q: Which inhibition does the source give for `O=C(Nc1ccc(Cl)cc1)N1CCN(c2ccccc2)CC1` here?
A: -0.29% (inactive)

Q: For `Nc1ccc(Nc2ccccc2)c(S(=O)(=O)O)c1`, which inhibition is on record?
A: 36.2% (active)

Q: How did the inhibition turn out when `COc1ccccc1NC(=O)N1CCC(c2nnc(SCC(N)=O)n2C)CC1` was run?
A: 5.75% (inactive)

Q: Which inhibition does the source give for `Cc1ccc(C)n1-c1cccc(C(=O)O)c1` here?
A: 23.5% (active)

Q: For `CC1=NN(C(=O)CSCc2ccccc2)C(O)(c2ccc(Cl)cc2)C1` (configuration not stated), which inhibition is on record?
A: 0.2% (inactive)

Q: How did the inhibition turn out when `COc1cc(C(=O)O)ccc1Cl` was run?
A: 1.44% (inactive)

Q: How did the inhibition turn out when `Cc1ccccc1OCc1nc(C#N)c(N2CCCC2)o1` was run?
A: -2.21% (inactive)

Q: For `O=C(Nc1cccc(C(=O)N2CCOCC2)c1)c1cccnc1`, which inhibition is on record?
A: 2.11% (inactive)

Q: Which inhibition does the source give for `COCCNC(=O)c1cc2c(=O)n3cccc(C)c3nc2n1C` here?
A: 3.57% (inactive)

Q: `Cc1occc1C(=O)N/N=C/c1ccccc1[N+](=O)[O-]` was tested. Which inhibition did it give?
A: -3.47% (inactive)

Q: `CC1=C/C(=N\OS(=O)(=O)c2ccccc2)C(C)=CC1=O` was tested. Which inhibition did it give?
A: 10.7% (inactive)

Q: With `O=C(NC1CC1)C1=C[C@@H](c2ccc(C(F)(F)F)cc2)C[C@@H](OCCCCO)O1` as the molecule, how does the inhibition read?
A: 0.57% (inactive)

Q: For `O=c1[nH]c(/C=C/c2cccnc2)c([N+](=O)[O-])c(=O)[nH]1`, which inhibition is on record?
A: -1.57% (inactive)

Q: `COc1ccc(-c2nnc(SCC(=O)NCc3ccco3)n2C)cc1` was tested. Which inhibition did it give?
A: 3.67% (inactive)

Q: With `Cc1ccccc1CN1C(=O)c2ccccc2Sc2ccc(C(=O)O)cc21` as the molecule, how does the inhibition read?
A: -2.8% (inactive)
